Only some compounds are listed: those with a hit (about 12% of all), similar ones and a draw of the others.
MARV entry inh = Marburg virus entry inhibition. Marburg virus pseudotyped entry inhibition, cell reporter. AID 540276. 1.8% of 300,000 active. Potency, µM (doses to about 37.8 µM), most hits filed as inhibitors; calls by dose curve; tested in HEK293 cells
Shiga inhibitor = blocks Shiga toxin action in Vero cells; Vero cells, Shiga toxin protein synthesis inhibition reporter; inhibition, % at 38.7 µM; AID 2315; 9.2% of 290,000 active; in the data active means inhibition mostly above about 28%, no sharp cut-off; inactive means mostly below about 43%
Lassa entry inh = Lassa virus entry inhibition. Lassa virus pseudotype entry inhibition, cell reporter. Potency, µM (highest dose often 37.9 µM), actives largely listed as inhibitors. 1.2% of 300,000 active. AID 540256; calls by dose curve; tested in HEK293 cells; further: nearly all actives have a fitted effect of over 50% in size
Cycloheximide cs = affects cycloheximide protein synthesis inhibition readout, counter-screen; cell reporter, cycloheximide protein synthesis inhibition counterscreen; max response, %; 12% of 300,000 active; AID 2314; in the data active means max response mostly above about 13%, no sharp cut-off; inactive means mostly below about 14%; further: read at 38.3 µM for the half of the compounds with a filed dose
Each line names hits and unclear results; the compound was inactive in the other large screens.

COc1ccc(-c2csc(NC(=O)CSCC(=O)Nc3cc(C)on3)n2)c(OC)c1	none (no result: Shiga inhibitor, Cycloheximide cs)
COc1ccc(/C=C/C(=O)Nc2ccccc2C(F)(F)F)cc1	MARV entry inh inconclusive, Shiga inhibitor 59, Lassa entry inh inconclusive, Cycloheximide cs 24
O=C1CCN(CCc2ccccc2)CCN1[C@H](CSc1ccc(Br)cc1)c1ccccc1	none (no result: MARV entry inh, Lassa entry inh)
CC(O)C(O)C(O)C(O)/C=N/NC(=O)c1ccccc1 (stereo not given)	Shiga inhibitor 85.9, Cycloheximide cs 37.9
O=C(CSc1nncs1)Nc1ccc2c(c1)OCO2	Cycloheximide cs 25 (no result: MARV entry inh, Lassa entry inh)
COC(=O)c1sc(NC(=O)COc2ccccc2)nc1C	Cycloheximide cs 23
CCOC(=O)c1ccc(NC(=O)N2CCN(Cc3ccccc3)CC2)cc1	MARV entry inh inconclusive, Cycloheximide cs 15
COc1ccc(-c2nc(NC(=O)C3CC(=O)N(c4ccc5c(c4)OCCO5)C3)sc2C)cc1 (stereo not given)	MARV entry inh inconclusive, Lassa entry inh inconclusive, Cycloheximide cs 28.2
O=C(CCNC(=O)C1CCN(S(=O)(=O)c2ccccc2)CC1)NCc1cccc(C(F)(F)F)c1	none (no result: MARV entry inh, Lassa entry inh)
Cc1c(C(C)C)c(=O)n(-c2ccc(S(=O)(=O)NC3CCCCC3)cc2)n1C	MARV entry inh inconclusive, Lassa entry inh inconclusive
CCn1c(SCC(=O)N/N=C(\C)c2ccncc2)nnc1-c1ccc(C)cc1	none
COc1cc(/C=N/NC(=O)CSc2ccccn2)ccc1OC(C)C	MARV entry inh inconclusive, Shiga inhibitor 68, Cycloheximide cs 39
c1ccc(-c2ccccc2OCCCN2CCCCC2)cc1	MARV entry inh inconclusive, Lassa entry inh 16µM
COc1ccc(OCc2cc(C(=O)N3CCSCC3)no2)c(Cl)c1	Shiga inhibitor 143, Cycloheximide cs 67
CC(C)NC(=O)C(OC(=O)c1ccccc1)C(OC(=O)c1ccccc1)C(=O)O (stereo not given)	none
Cc1nc(CSc2ccc(Cl)cc2)cs1	Shiga inhibitor 111, Lassa entry inh inconclusive, Cycloheximide cs 36
CN(C)CC(C)(C)CNS(=O)(=O)c1ccc(OC(F)(F)F)cc1	MARV entry inh inconclusive
CCCn1ncc2c(Nc3ccc(C)c(C)c3)ncnc21	Shiga inhibitor 110, Cycloheximide cs 47
CCc1ccc(-n2c(=O)c3c(C)c(C)sc3n(CC(=O)NCc3ccc(C)cc3)c2=O)cc1	none (no result: Shiga inhibitor, Cycloheximide cs)
Cn1nnnc1SCC(=O)c1ccco1	none
CCC(=O)Nc1nc(-c2ccc3c(c2)OCCO3)cs1	Shiga inhibitor active, Cycloheximide cs 31 (no result: MARV entry inh, Lassa entry inh)
O=C(COC(=O)c1ccccc1Cc1ccccc1)Nc1ccc(SC(F)F)cc1	MARV entry inh inconclusive, Shiga inhibitor 129, Lassa entry inh inconclusive, Cycloheximide cs 54
CC(C)C(=O)Nc1ccc2nn(-c3ccc(F)cc3)nc2c1	Shiga inhibitor 46, Cycloheximide cs 28 (no result: MARV entry inh, Lassa entry inh)
CC[n+]1c(/C=C2\C=C(C)CC(C)(C)C2)sc2ccccc21	MARV entry inh inconclusive, Lassa entry inh 9.2µM
Cn1c(Cc2cccs2)nnc1SCc1nc2ccccc2[nH]1	none
O=C(O)c1ccc2c(c1)C(=O)N(c1cccc(C(=O)/C=C/c3ccccc3)c1)C2=O	Shiga inhibitor 52.5, Cycloheximide cs 28.4
COc1ccc(NC(=O)CN(C)C(=O)CN2C(=O)C3CCCCC3C2=O)cc1 (stereo not given)	none (no result: Shiga inhibitor, Cycloheximide cs)
Cc1ccc(Cn2cc(C=O)c3ccccc32)cc1	MARV entry inh 1.4µM, Lassa entry inh inconclusive
CNC(=O)c1csc(-c2ccncc2)n1	none
O=C(C[C@H]1C[C@H](C(=O)N2CCCCC2)[C@@]2(CCc3ccccc3)c3[nH]c4ccc(Cl)cc4c3CCN2C1=O)NCc1ccco1	none (no result: Shiga inhibitor, Lassa entry inh, Cycloheximide cs)
CN(C)c1ccc(/C=N/NC(N)=S)cc1[N+](=O)[O-]	none
O=C(O)/C=C/C(=O)Nc1ccc(Oc2ncnc3cc(Cl)ccc23)nc1	Shiga inhibitor 58.4, Cycloheximide cs 26.5
Cc1ccccc1CNC(=O)c1ccc2c(c1)N(Cc1ccccc1)CCS2	MARV entry inh 8.91µM (no result: Shiga inhibitor, Lassa entry inh, Cycloheximide cs)
Cc1ccc(C)c(NC(=O)c2ccccc2O)c1	MARV entry inh inconclusive, Cycloheximide cs 22
NC(=O)c1ccccc1N/C=C/C(=O)c1ccc(F)cc1	Shiga inhibitor 98, Cycloheximide cs 56 (no result: Lassa entry inh)
COc1ccccc1N1CCN(c2nccc(C)n2)CC1	none
Cc1ccc(/C=N/NC(=O)c2ccncc2)o1	none
CCOc1ccccc1N1CCN(CC(=O)NCCc2ccc(S(N)(=O)=O)cc2)CC1	none
CC(C)c1ccc(-c2cc(C(=O)N3N=C(C(F)F)CC3(O)C(F)F)c3ccccc3n2)cc1 (stereo not given)	MARV entry inh inconclusive, Shiga inhibitor 83.3, Cycloheximide cs 22.8
O=S(Cc1ccc(Br)cc1)Cc1nnc(SCc2ccc(Cl)cc2)n1-c1ccccc1 (stereo not given)	MARV entry inh inconclusive, Lassa entry inh 13µM
O=S(=O)(c1cccs1)N1CCN(Cc2nc3ccccc3s2)CC1	Shiga inhibitor 49, Cycloheximide cs 38
Cc1nc2c(sc3nc(N4CCOCC4)c4c(c32)CC(C)(C)OC4)c(-c2ccc(Cl)cc2)c1C(=O)O	none (no result: MARV entry inh, Lassa entry inh)
Cc1cccc(N2CCN(CCCNC(=O)Cn3ncc4c([nH]c5ccccc54)c3=O)CC2C)c1 (stereo not given)	none (no result: MARV entry inh, Shiga inhibitor, Cycloheximide cs)
Cc1ccc(Nc2nc(N)c([N+](=O)[O-])c(NCCO)n2)cc1	Cycloheximide cs 13 (no result: MARV entry inh, Lassa entry inh)
CCOc1ccc(N2CC(NC(=O)c3cc4ccccc4o3)CC2=O)cc1 (stereo not given)	none (no result: MARV entry inh, Shiga inhibitor, Cycloheximide cs)
O=C(NNC(=O)C(c1ccccc1)c1ccccc1)c1ccccn1	MARV entry inh 4.6µM, Lassa entry inh inconclusive
Cc1nc2cc(NC(=O)N3CCCCC3)ccc2n1C	Shiga inhibitor 44, Cycloheximide cs 19
Cc1ccc(-c2nnc(-c3cccs3)o2)cc1	Shiga inhibitor 72, Lassa entry inh inconclusive, Cycloheximide cs 31
COc1ccc(C(=O)NCC(c2cccnc2)N2CCN(c3ccc(F)cc3)CC2)cc1 (stereo not given)	none (no result: MARV entry inh, Shiga inhibitor, Cycloheximide cs)
Cc1nnc(SCc2nc3ccccc3s2)n1N	Shiga inhibitor 76, Cycloheximide cs 44
Fc1cc(F)c2nc(Nc3nc4cc5c(cc4s3)OCO5)sc2c1	MARV entry inh inconclusive, Cycloheximide cs 20.7
CCC(C)N(C(=O)COC(=O)COc1c(C)cc(C)cc1C)C1CCS(=O)(=O)C1 (stereo not given)	none (no result: Shiga inhibitor, Cycloheximide cs)
FC(F)(F)c1ccc2c(c1)NCC1CCCN21 (stereo not given)	Cycloheximide cs 17
CC(C)(C)C(=O)OC/C(N)=N/OC(=O)c1ccc(Cl)cc1	Cycloheximide cs 24
Clc1cnc(N/N=C/c2ccncc2)c(Cl)c1	Shiga inhibitor 49, Cycloheximide cs 16
NNC(=O)c1cc2c(s1)-c1cc(Cl)ccc1SC2	Lassa entry inh inconclusive, Cycloheximide cs 27.9
CCC(CC)c1nnc(NC(=O)C2COc3ccccc3O2)s1 (stereo not given)	Shiga inhibitor 66.6, Cycloheximide cs 35.9
Cc1c(C#N)c(O)n(C)c(=O)c1N=Nc1ccc(S(N)(=O)=O)cc1	Shiga inhibitor 108 (no result: MARV entry inh, Lassa entry inh)
CN1C2CCC1CC(OC(=O)c1c[nH]c3ccccc13)C2 (stereo not given)	MARV entry inh inconclusive
CCOC(=O)CSc1nc2ccccc2c(=O)[nH]1	none (no result: Lassa entry inh)
Cc1nc2ccccc2n1/N=C/c1ccc([N+](=O)[O-])o1	MARV entry inh 15µM, Lassa entry inh inconclusive (no result: Shiga inhibitor, Cycloheximide cs)
COc1ccnc2c1c(=O)n(Cc1ccc(Cl)cc1)c(=O)n2C	none (no result: MARV entry inh, Lassa entry inh)
CN(C)c1ccc(C=C(C#N)C#N)cc1	MARV entry inh inconclusive
CCOC(=O)c1ccc(NC(=O)c2cnc(N3CCCC3)nc2C)cc1	none (no result: MARV entry inh, Shiga inhibitor, Cycloheximide cs)

Screening data deposited in PubChem by National Center for Advancing Translational Sciences (NCATS).
